PubChem BioAssay (NCI)
Compounds without any hit were thinned out: in the full panel of roughly 83,000, 20% have a hit.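 Compound tested at a single concentration for 48 hours in 96-well plates; a percent growth value below 10 was scored as active.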 Unmarked numbers belong to inactive results. Activity calls are given as the source filed them.

How the values were obtained:
Assay in all cases: NCI-60 one-dose screen, 48 h (100 = growth as untreated, 0 = no growth, -100 = all killed)
Conditions in all cases: 10 µM unless noted
SR leukemia = system: SR leukemia
RPMI-8226 leukemia = system: RPMI-8226 leukemia
OVCAR-8 ovarian = system: OVCAR-8 ovarian
OVCAR-5 ovarian = system: OVCAR-5 ovarian
OVCAR-4 ovarian = system: OVCAR-4 ovarian
SK-OV-3 ovarian = system: SK-OV-3 ovarian
IGROV1 ovarian = system: IGROV1 ovarian
OVCAR-3 ovarian = system: OVCAR-3 ovarian
HS 578T breast = system: HS 578T breast
NCI/ADR-RES ovarian = system: NCI/ADR-RES ovarian
T-47D breast = system: T-47D breast
BT-549 breast = system: BT-549 breast
MDA-MB-435 melanoma = system: MDA-MB-435 melanoma
SW-620 colon = system: SW-620 colon
MCF7 breast = system: MCF7 breast
HCT-116 colon = system: HCT-116 colon
HCC-2998 colon = system: HCC-2998 colon
KM12 colon = system: KM12 colon

Structure (SMILES) | growth (SR leukemia) | growth (RPMI-8226 leukemia) | growth (OVCAR-8 ovarian) | growth (OVCAR-5 ovarian) | growth (OVCAR-4 ovarian) | growth (SK-OV-3 ovarian) | growth (IGROV1 ovarian) | growth (OVCAR-3 ovarian) | growth (HS 578T breast) | growth (NCI/ADR-RES ovarian) | growth (T-47D breast) | growth (BT-549 breast) | growth (MDA-MB-435 melanoma) | growth (SW-620 colon) | growth (MCF7 breast) | growth (HCT-116 colon) | growth (HCC-2998 colon) | growth (KM12 colon)
CN(C)c1ccc(/C=C\C2=[N+](C)c3ccccc3C2(C)C)cc1 | 25% | 66.5% | 20.8% | 27.9% | 35.5% | -11.6% (active) | 9.25% (active) | -9.9% (active) | 9.83% (active) | 84.1% | 0.627% (active) | -4.12% (active) | 3.88% (active) | 10.3% | 3.95% (active) | 7.97% (active) | 23.4% | -21.1% (active)
O=C1CCc2c(sc3[nH]c(=S)n(Cc4ccccc4)c(=O)c23)C1 | 15.5% | 3.36% (active) | 14.3% | 9.59% (active) | 21.8% | 22.2% | 34.2% | 9.16% (active) | -3.81% (active) | 4.56% (active) | 6.69% (active) | 10.6% | 15% | 15.4% | 15.8% | 6.51% (active) | 23.9% | 5.93% (active)
Cc1ccc(-c2nc(/C=N/Nc3cc(C)nc4ccc(Br)cc34)c(C)o2)cc1 | 2.27% (active) | -38.5% (active) | -63.5% (active) | -68.7% (active) | -94.3% (active) | 105% | -77.3% (active) | -94.8% (active) | 102% | -69.9% (active) | -8.4% (active) | 86.3% | -95.1% (active) | -84.7% (active) | -78.6% (active) | -65.8% (active) | -63.4% (active) | -39.9% (active)
